In PubChem BioAssay (NCI):
The panel holds about 83,000 compounds, 20% with a hit somewhere; the sample as a whole holds those more often.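 How to read the values: 0–100, growth inhibition (40 = 60% inhibited); 0, no net growth; -100 to 0, cell death (-40 = 40% of starting cells died; -100 = all dead).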 Active and inactive are the calls of the source. Rule for the calls: active = growth percent below 10; inactive = the rest.

How the values were obtained:
Experiment in all cases: NCI-60 one-dose screen, 48 h (100 = growth as untreated, 0 = no growth, -100 = all killed)
Conditions in all cases: 10 µM unless noted
DU-145 prostate = test system: DU-145 prostate
K-562 leukemia = test system: K-562 leukemia
MALME-3M melanoma = test system: MALME-3M melanoma
MDA-MB-231 breast = test system: MDA-MB-231 breast
RXF 393 renal = test system: RXF 393 renal
SF-268 CNS = test system: SF-268 CNS
SF-539 CNS = test system: SF-539 CNS
UACC-257 melanoma = test system: UACC-257 melanoma
M14 melanoma = test system: M14 melanoma
HCT-15 colon = test system: HCT-15 colon
HT29 colon = test system: HT29 colon
SNB-75 CNS = test system: SNB-75 CNS
SNB-19 CNS = test system: SNB-19 CNS
U251 CNS = test system: U251 CNS
PC-3 prostate = test system: PC-3 prostate
SK-MEL-5 melanoma = test system: SK-MEL-5 melanoma
UACC-62 melanoma = test system: UACC-62 melanoma
LOX IMVI melanoma = test system: LOX IMVI melanoma
SK-MEL-28 melanoma = test system: SK-MEL-28 melanoma

Measured: growth

COc1ccc(Sc2[nH]c(C=O)c3ccccc23)cc1
active: K-562 leukemia -0.59% | RXF 393 renal 6.64% | SNB-75 CNS 6.71%
inactive: DU-145 prostate 74.6% | MALME-3M melanoma 91.8% | MDA-MB-231 breast 49.3% | SF-268 CNS 78% | SF-539 CNS 64.9% | UACC-257 melanoma 91.4% | M14 melanoma 76.6% | HCT-15 colon 63.1% | HT29 colon 19.4% | SNB-19 CNS 77.6% | U251 CNS 76.6% | PC-3 prostate 45% | SK-MEL-5 melanoma 70.1% | UACC-62 melanoma 46.7% | LOX IMVI melanoma 70.3% | SK-MEL-28 melanoma 81.9%

Cc1ccc(N2C3c4ccccc4N(S(=O)(=O)c4ccc(C)cc4)C2c2ccccc2N3S(=O)(=O)c2ccc(C)cc2)cc1
inactive: DU-145 prostate 104% | K-562 leukemia 90.4% | MALME-3M melanoma 97.9% | MDA-MB-231 breast 94.3% | RXF 393 renal 121% | SF-268 CNS 107% | SF-539 CNS 95.4% | UACC-257 melanoma 102% | M14 melanoma 110% | HCT-15 colon 94.9% | HT29 colon 101% | SNB-75 CNS 89.5% | SNB-19 CNS 111% | U251 CNS 91.8% | PC-3 prostate 90.4% | SK-MEL-5 melanoma 103% | UACC-62 melanoma 99.6% | LOX IMVI melanoma 98.7% | SK-MEL-28 melanoma 99.3%

Cc1nn(-c2ccc(Cl)cc2)c(=O)n1CCN1CCOCC1
inactive: DU-145 prostate 78.5% | K-562 leukemia 70.1% | MALME-3M melanoma 59.1% | MDA-MB-231 breast 57.3% | RXF 393 renal 42.1% | SF-268 CNS 48.4% | SF-539 CNS 67% | UACC-257 melanoma 73.4% | M14 melanoma 69.8% | HCT-15 colon 74.2% | HT29 colon 104% | SNB-19 CNS 58.7% | U251 CNS 42.9% | PC-3 prostate 80.8% | SK-MEL-5 melanoma 80.3% | UACC-62 melanoma 82.8% | LOX IMVI melanoma 81.6% | SK-MEL-28 melanoma 92.9%
active: SNB-75 CNS 7.65%

CCCCCCCCCCCCCCCCOc1ccc(S(=O)(=O)N(C)C)cc1[N+](=O)[O-]
inactive: DU-145 prostate 113% | K-562 leukemia 112% | MALME-3M melanoma 86.8% | MDA-MB-231 breast 88.9% | RXF 393 renal 61.7% | SF-268 CNS 97.5% | SF-539 CNS 89.6% | UACC-257 melanoma 108% | M14 melanoma 106% | HCT-15 colon 97.2% | HT29 colon 96.4% | SNB-75 CNS 21.2% | SNB-19 CNS 78.9% | U251 CNS 50.6% | PC-3 prostate 94.4% | SK-MEL-5 melanoma 101% | UACC-62 melanoma 86.7% | LOX IMVI melanoma 120% | SK-MEL-28 melanoma 107%

Nc1ccc(C(OC(=O)c2cc3ccccc3c(Cc3c(O)c(C(=O)OC(c4ccc(N)cc4)(c4ccc(N)cc4)c4ccc(N)cc4)cc4ccccc34)c2O)(c2ccc(N)cc2)c2ccc(N)cc2)cc1
inactive: DU-145 prostate 21.9% | RXF 393 renal 28% | SF-268 CNS 24.6% | SF-539 CNS 10.3% | M14 melanoma 14.9% | HCT-15 colon 49.6% | SNB-19 CNS 19% | U251 CNS 11.2% | UACC-62 melanoma 10.7% | LOX IMVI melanoma 24% | SK-MEL-28 melanoma 33.9%
active: K-562 leukemia 7.72% | MALME-3M melanoma 5.78% | MDA-MB-231 breast -9.83% | UACC-257 melanoma 6.17% | HT29 colon 8.68% | SNB-75 CNS 8.57% | PC-3 prostate -3.26% | SK-MEL-5 melanoma -47.1%

O=C(Nc1ccc(Cl)c(C(F)(F)F)c1)c1ccc(Nc2ccc(Cl)nn2)cc1
inactive: DU-145 prostate 76.7% | K-562 leukemia 44.2% | MALME-3M melanoma 106% | MDA-MB-231 breast 59.3% | RXF 393 renal 47.8% | SF-268 CNS 80.7% | SF-539 CNS 68.1% | UACC-257 melanoma 74.6% | M14 melanoma 57.4% | HCT-15 colon 46.4% | HT29 colon 61.7% | SNB-75 CNS 84.2% | SNB-19 CNS 76.7% | U251 CNS 51.5% | PC-3 prostate 49.6% | SK-MEL-5 melanoma 59.6% | UACC-62 melanoma 51.9% | LOX IMVI melanoma 54.7% | SK-MEL-28 melanoma 72.5%

C#CC[C@@H]1C[C@]2(C)[C@H]3CC[C@@H]4[C@H]5C(C(=C)C)CC[C@]5(C(=O)NCCCN5CCN(CCCN)CC5)CC[C@@]4(C)[C@]3(C)CC[C@H]2C(C)(C)[C@H]1OC(C)=O (stereo partly drawn)
inactive: MALME-3M melanoma 67.8% | SF-268 CNS 85.5% | UACC-257 melanoma 72.1% | SK-MEL-5 melanoma 83.3%
active: DU-145 prostate -92% | K-562 leukemia -19.8% | MDA-MB-231 breast -83.3% | RXF 393 renal -87.4% | SF-539 CNS -91.3% | M14 melanoma -80.5% | HCT-15 colon -50.4% | HT29 colon -68.7% | SNB-75 CNS -95.7% | SNB-19 CNS -8.5% | U251 CNS -68.2% | PC-3 prostate 8.53% | UACC-62 melanoma -85.6% | LOX IMVI melanoma -85.3% | SK-MEL-28 melanoma -59.5%
